Where “and” joins values, the source holds several entries; their conditions need not be identical. Identical values can stand only once.
Assay: growth inhibition of RCMB18 medulloblastoma cells, cell-based, cisplatin and BGB IC40 combos (AID 1671462);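 note: cells exposed to compound for four days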
Details: cisplatin combo, at 5 µM, stronger effect = higher value

Compound	inhibition
COc1ccccc1S(=O)(=O)Nc1ccc2c(c1)CN(C)C(=O)N2	7.58%
Cc1cc(C#N)cc(C)c1Oc1nc(Nc2ccc(C#N)cc2)nc(N)c1Br	-24.1%
Nc1ncn(C2OC(CO)C(O)C2O)c(=O)n1 (stereo not drawn)	53.3%
Cc1cc(C)c(Nc2ccnc(Nc3ccc(C#N)cc3)n2)c(C)c1	-30.4%
COc1ccc(CC(N)C(=O)NC2C(CO)OC(n3cnc4c(N(C)C)ncnc43)C2O)cc1 (stereo not drawn)	76% and 95.5%
O=c1ccn(C2OC(CO)C(O)C2O)c(=O)[nH]1 (stereo not drawn)	10.7% and -4.43%
CC=C1NC(=O)C2CSSCCC=CC(CC(=O)NC(C(C)C)C(=O)N2)OC(=O)C(C(C)C)NC1=O (stereo not drawn)	96% and 97.2%
CN(C)CC(=O)Nc1ccc2[nH]c(=O)c3ccccc3c2c1	-47.6% and -22.2% and -34.1%
CC1OC(n2cc(F)c(=O)[nH]c2=O)C(O)C1O (stereo not drawn)	-44.8%
Nc1ccn(C2OC(CO)C(O)C2(F)F)c(=O)n1 (stereo not drawn)	85.9% and 82.9%
Cc1cn(C2CC(N=[N+]=[N-])C(CO)O2)c(=O)[nH]c1=O (stereo not drawn)	-15.6% and -7.21%
CC(C=CC(=O)NO)=CC(C)C(=O)c1ccc(N(C)C)cc1 (stereo not drawn)	98.1%
NC(=S)NN=Cc1ncccc1N	15.6%
CC(C)(C#N)c1ccc(N2C(=O)OCc3cnc4ccc(-c5cnc6ccccc6c5)cc4c32)cc1	20.5%
CC1CN(c2c(F)c(N)c3c(=O)c(C(=O)O)cn(C4CC4)c3c2F)CC(C)N1 (stereo not drawn)	2%
CCCCN(Cc1ccc(C(=O)NO)cc1)C(=O)Nc1ccccc1	43.7% and 48.5%
O=c1[nH]cnc2c1ncn2C1OC(CO)C(O)C1O (stereo not drawn)	-27.4% and -4.56%
Cc1cc(C=CC#N)cc(C)c1Nc1ccnc(Nc2ccc(C#N)cc2)n1	14.8%
